Experimental data from PubChem BioAssay (Tox21).
Inconclusive results are not listed. Activity calls are given as the source filed them. Unless noted, calls come from the whole dose curve.

Tests used:
[1] = Nuclear factor erythroid 2-related factor 2/antioxidant responsive element (Nrf2/ARE) small molecule agonists: qHTS cell viability counter screen in human keratinocytes (AID 1919968; active = well fitted curve in the direction sought with a large enough effect in the repeat runs; an effect the other way counts as inactive or inconclusive; note: nearly all actives have a fitted effect of over 55% in size)
Outline: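 Cells of the KeratinoSens line were plated at 1,500 per well and left for 5 h before compound transfer from DMSO stocks. After a 23 h incubation (37 C, 5% CO2), CellTiter-Fluor was added. Signal was taken as fluorescence intensity 1 h later.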

[2] = Nuclear factor erythroid 2-related factor 2/antioxidant responsive element (Nrf2/ARE) small molecule agonists: luciferase reporter gene qHTS assay in human keratinocytes (AID 1919969); note: nearly all actives have a fitted effect of over 35% in size; note: potency is the fitted concentration of half-maximal effect
[3] = target: Gonadotropin-releasing hormone receptor (Homo sapiens) (UniProt P30968); assay: Human gonadotropin-releasing hormone receptor (GnRHR) small molecule agonists, calcium flux assay in GnRHR-HEK293 cells (AID 1920063); note: nearly all actives have a fitted effect of over 35% in size
Gonadotropin-releasing hormone receptor (Homo sapiens), sequence (P30968 whole entry, looked up): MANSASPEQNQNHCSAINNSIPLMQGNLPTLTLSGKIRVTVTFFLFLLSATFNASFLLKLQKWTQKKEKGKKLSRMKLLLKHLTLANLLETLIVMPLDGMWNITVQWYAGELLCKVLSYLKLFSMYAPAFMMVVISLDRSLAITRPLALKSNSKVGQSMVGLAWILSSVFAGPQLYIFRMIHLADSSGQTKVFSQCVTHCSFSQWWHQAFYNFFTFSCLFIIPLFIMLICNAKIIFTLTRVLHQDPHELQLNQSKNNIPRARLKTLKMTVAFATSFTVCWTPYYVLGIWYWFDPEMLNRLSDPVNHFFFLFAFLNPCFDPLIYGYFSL
Outline: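 Compounds dissolved in DMSO are pin-transferred onto dye-loaded GnRHR-HEK293 cells, which were seeded 18 h before at 37 C/5% CO2. Calcium signal is read as fluorescence intensity at 1 s intervals for 3 min.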

[4] = target: KiSS-1 receptor (Homo sapiens) (UniProt Q969F8); assay: Human kisspeptin (KISS1R) small molecule agonists, calcium flux assay in KISS1R-HEK293 cells (AID 1920064; active = well fitted curve in the direction sought with a large enough effect in the repeat runs; an effect the other way counts as inactive or inconclusive)
KiSS-1 receptor (Homo sapiens), sequence (Q969F8 whole entry, looked up): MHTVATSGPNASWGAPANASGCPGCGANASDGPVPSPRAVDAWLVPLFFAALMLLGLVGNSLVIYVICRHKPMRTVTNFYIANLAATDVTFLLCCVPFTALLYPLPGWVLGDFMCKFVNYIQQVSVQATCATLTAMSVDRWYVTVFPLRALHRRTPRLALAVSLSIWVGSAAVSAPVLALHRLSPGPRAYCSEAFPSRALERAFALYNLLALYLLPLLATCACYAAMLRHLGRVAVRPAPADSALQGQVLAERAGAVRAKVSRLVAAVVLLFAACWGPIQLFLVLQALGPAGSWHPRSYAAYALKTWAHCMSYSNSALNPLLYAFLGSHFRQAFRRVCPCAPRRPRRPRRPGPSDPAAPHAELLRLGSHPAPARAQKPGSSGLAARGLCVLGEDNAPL
Outline: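 Cell line: HEK293, stable human KISS1R. Dye loading 1 h at 37 C after 18 h culture. Read: kinetic fluorescence, 480/540 nm, 3 min at 1 s intervals.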

[5] = G protein-coupled receptor (GPCR) small molecule agonists, calcium flux assay: HEK293 wild type cell line counter screen (AID 1920065)
Outline: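 Tox21 10K compounds, 15 concentrations each in triplicate, pin-transferred in DMSO onto dye-loaded cells; kinetic read at 480/540 nm for 3 min, 1 s intervals.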

[6] = p53 small molecule agonists, cell-based qHTS assay with human liver microsomes (AID 1963577);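 note: p53 response element beta-lactamase reporter cells with liver microsomes plus NADPH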
Outline: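 In this qHTS, p53 response-element beta-lactamase cells receive test compound together with a microsome/NADPH activating system (0.5 mg/mL final each) and are incubated 16 h at 37 C before LiveBLAzer fluorescence detection.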

[7] = p53 small molecule agonists, cell-based qHTS assay with rat liver microsomes (AID 1963578)
Outline: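 Agonist mode in p53RE-bla reporter cells, with compounds co-incubated 16 h at 37 C alongside 0.5 mg/mL rat liver microsomes and 0.5 mg/mL NADPH (final), followed by a 2 h LiveBLAzer detection step.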

[8] = p53 small molecule agonists, cell-based qHTS assay with human liver microsomes: qHTS cell viability counter screen (AID 1963579); note: nearly all actives have a fitted effect of over 45% in size
Outline: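 Metabolically activated exposure: compounds, human liver microsomes and NADPH (0.5 mg/mL final apiece) were added to p53RE-bla cells seeded 5 h earlier, left 16 h at 37 C, and then assessed for viability by CellTiter-Glo luminescence.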

[9] = p53 small molecule agonists, cell-based qHTS assay with rat liver microsomes: qHTS cell viability counter screen (AID 1963580); note: nearly all actives have a fitted effect of over 45% in size
Outline: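 Cytotoxicity counter screen: intracellular ATP read by CellTiter-Glo luminescence in the p53 reporter wells. HCT-116 p53RE-bla cells were treated for 16 h at 37 C alongside rat liver microsomes and NADPH, each 0.5 mg/mL final.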

[10] = p53 small molecule agonists, cell-based qHTS assay: qHTS cell viability counter screen (AID 1963581); note: nearly all actives have a fitted effect of over 45% in size
Outline: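 ATP content measured by luminescence in HCT-116 p53RE-bla cells treated 16 h at 37 C, same wells as the reporter screen.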

[11] = p53 small molecule agonists, cell-based qHTS assay (AID 1963582; active = well fitted activation curve with a large enough effect in the signal ratio in the repeat runs, not every such curve was filed as active; the % refers to the signal ratio)
Outline: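 16 h compound exposure (37 C) of p53 response element–bla cells, preceded by 5 h recovery at 37 C/5% CO2; read-out via LiveBLAzer B/G FRET substrate, 2 h RT, fluorescence intensity.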

[12] = target: 5-hydroxytryptamine receptor 2A (Homo sapiens) (UniProt P28223); assay: 5-hydroxytryptamine receptor 2A (HTR2A) small molecule antagonists, cell-based qHTS assay (AID 1963586); note: nearly all actives have a fitted effect of over 45% in size
5-hydroxytryptamine receptor 2A (Homo sapiens), sequence (P28223 whole entry, looked up): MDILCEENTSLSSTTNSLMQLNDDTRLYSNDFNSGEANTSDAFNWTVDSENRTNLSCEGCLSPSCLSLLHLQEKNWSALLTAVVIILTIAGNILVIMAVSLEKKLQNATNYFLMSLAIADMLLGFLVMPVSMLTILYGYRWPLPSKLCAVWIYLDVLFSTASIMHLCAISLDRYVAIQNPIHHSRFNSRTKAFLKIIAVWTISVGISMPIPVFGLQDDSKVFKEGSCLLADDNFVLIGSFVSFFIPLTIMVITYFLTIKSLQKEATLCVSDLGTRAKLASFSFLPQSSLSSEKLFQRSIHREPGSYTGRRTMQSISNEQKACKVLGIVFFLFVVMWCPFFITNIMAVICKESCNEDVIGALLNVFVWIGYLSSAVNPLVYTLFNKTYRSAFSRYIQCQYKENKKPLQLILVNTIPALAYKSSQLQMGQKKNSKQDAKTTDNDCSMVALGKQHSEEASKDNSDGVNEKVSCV
Outline: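 CHO cells stably expressing human HTR2A were plated for 18 h at 37 C, then loaded with calcium dye for 1 h. Compounds were preincubated 5 min at room temperature before DOI (4 nM solution) was added. Kinetic fluorescence was read for 3 min.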

[13] = target: 5-hydroxytryptamine receptor 2A (Homo sapiens) (UniProt P28223); assay: 5-hydroxytryptamine receptor 2A (HTR2A) small molecule agonists, cell-based qHTS assay (AID 1963587); note: nearly all actives have a fitted effect of over 30% in size
Outline: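 Kinetic calcium-flux fluorescence (2 min, 1 sec intervals) after compound addition in agonist mode. HTR2A-CHO cells were cultured 18 h, then dye-loaded 1 h at 37 C.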

[14] = target: Muscarinic acetylcholine receptor M1 (Homo sapiens) (UniProt P11229); assay: Cholinergic receptor muscarinic 1 (CHRM1) small molecule antagonists, cell-based qHTS assay (AID 1963588); note: nearly all actives have a fitted effect of over 40% in size
Muscarinic acetylcholine receptor M1 (Homo sapiens), sequence (P11229 whole entry, looked up): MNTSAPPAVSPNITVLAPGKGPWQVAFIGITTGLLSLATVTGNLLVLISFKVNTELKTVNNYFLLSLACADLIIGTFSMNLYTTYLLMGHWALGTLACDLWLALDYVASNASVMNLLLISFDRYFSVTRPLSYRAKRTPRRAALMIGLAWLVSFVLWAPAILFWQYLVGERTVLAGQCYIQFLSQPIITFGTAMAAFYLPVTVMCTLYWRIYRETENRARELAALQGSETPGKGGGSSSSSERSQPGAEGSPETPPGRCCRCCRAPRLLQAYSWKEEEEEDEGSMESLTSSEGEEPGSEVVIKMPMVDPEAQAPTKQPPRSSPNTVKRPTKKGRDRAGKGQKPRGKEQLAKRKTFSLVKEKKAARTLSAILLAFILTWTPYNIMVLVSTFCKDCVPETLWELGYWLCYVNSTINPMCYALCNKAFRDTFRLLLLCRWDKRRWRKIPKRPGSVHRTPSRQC
Outline: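 Compounds were tested at 15 concentrations in three independent runs. Dye-loaded CHRM1-CHO cells were exposed 5 min at room temperature before stimulation by acetylcholine added at 50nM. Intracellular calcium was read kinetically on FDSS for 3 min.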

[15] = target: Muscarinic acetylcholine receptor M1 (Homo sapiens) (UniProt P11229); assay: Cholinergic receptor muscarinic 1 (CHRM1) small molecule agonists, cell-based qHTS assay (AID 1963589); note: nearly all actives have a fitted effect of over 35% in size
Outline: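 Homogeneous fluorescence calcium flux, agonist mode. Human M1-expressing CHO cells; compound dosed at 15 concentrations, three independent runs; signal sampled every 1 sec.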

[16] = cAMP Responsive Elements (CRE) small molecule agonists, cell-based qHTS assay (AID 1963590)
Outline: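 HEK 293T cells stably bearing CRE-bla were plated at 2,000 cells per well and rested 18 h. Compounds, positive controls or DMSO were added for 3 h at 37 C. LiveBLAzer B/G substrate was then loaded for 2 h at room temperature.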

[17] = cAMP Responsive Elements (CRE) small molecule antagonists, cell-based qHTS assay (AID 1963591; active = well fitted inhibition curve with a large enough effect in the signal ratio in the repeat runs, not every such curve was filed as active; the % refers to the signal ratio)
Outline: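 First, CRE-bla HEK293T cells settled 18 h at 37 C. Next, compound and 0.25 uM final NKH477 were applied for 3 h. Last, LiveBLAzer B/G substrate was loaded for 2 h at room temperature.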

[18] = target: Beta-2 adrenergic receptor (Homo sapiens) (UniProt P07550); assay: Adrenergic beta2 receptor (ADRB2) small molecule antagonists, cell-based qHTS assay (AID 1963592); note: series mostly up to about 92 µM; nearly all actives have a fitted effect of over 50% in size
Beta-2 adrenergic receptor (Homo sapiens), sequence (P07550 whole entry, looked up): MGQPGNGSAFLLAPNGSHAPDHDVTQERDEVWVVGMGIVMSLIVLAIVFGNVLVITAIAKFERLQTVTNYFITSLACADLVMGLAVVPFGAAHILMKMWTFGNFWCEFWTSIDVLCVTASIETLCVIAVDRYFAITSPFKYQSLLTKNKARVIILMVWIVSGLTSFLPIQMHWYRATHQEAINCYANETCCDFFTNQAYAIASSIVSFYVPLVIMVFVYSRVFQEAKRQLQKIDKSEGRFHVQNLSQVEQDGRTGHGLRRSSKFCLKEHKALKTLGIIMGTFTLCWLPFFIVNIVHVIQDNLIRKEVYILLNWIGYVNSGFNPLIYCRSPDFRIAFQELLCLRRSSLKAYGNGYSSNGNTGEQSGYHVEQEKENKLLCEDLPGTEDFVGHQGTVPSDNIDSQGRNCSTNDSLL
Outline: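 Assay format: CHO-ADRB2 cells, 18-20hr seeding at 37C/5% CO2, then compound plus 1nM isoproterenol agonist mix for 0.5hr RT. Homogeneous time-resolved fluorescence cAMP detection after 1hr, expressed as 665/615 nm ratio.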

[19] = target: Beta-2 adrenergic receptor (Homo sapiens) (UniProt P07550); assay: Adrenergic beta2 receptor (ADRB2) small molecule agonists, cell-based qHTS assay (AID 1963593);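 note: CHO cells stably overexpressing human ADRB2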
Outline: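 CHO cells stably over-expressing ADRB2 were plated overnight at 37C, then dosed with compounds plus a stimulation mix containing 100uM IBMX and 25uM Ro-20-1724 for 0.5hr at room temperature. cAMP was measured by HTRF competition, 1hr.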

[20] = target: D(2) dopamine receptor (Homo sapiens) (UniProt P14416); assay: Dopamine D2 receptor (DRD2) small molecule agonists, cell-based qHTS assay (AID 1963594); note: nearly all actives have a fitted effect of over 35% in size
D(2) dopamine receptor (Homo sapiens), sequence (P14416 whole entry, looked up): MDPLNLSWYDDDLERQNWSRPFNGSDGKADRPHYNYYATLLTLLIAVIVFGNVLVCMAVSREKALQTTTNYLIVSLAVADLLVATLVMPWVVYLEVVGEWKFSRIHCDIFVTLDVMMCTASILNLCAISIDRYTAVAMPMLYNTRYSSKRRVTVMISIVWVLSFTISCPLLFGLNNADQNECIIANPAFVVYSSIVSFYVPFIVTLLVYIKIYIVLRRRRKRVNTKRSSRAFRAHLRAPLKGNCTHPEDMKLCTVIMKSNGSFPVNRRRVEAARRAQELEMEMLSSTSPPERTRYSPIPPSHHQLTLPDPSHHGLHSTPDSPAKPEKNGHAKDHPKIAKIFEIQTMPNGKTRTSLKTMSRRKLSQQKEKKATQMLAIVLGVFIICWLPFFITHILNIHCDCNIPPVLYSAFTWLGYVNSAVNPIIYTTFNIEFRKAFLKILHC
Outline: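 cAMP accumulation in DRD2-HEK293 cells measured by HTRF after 1 h detection; compounds added 10 min before NKH477 (200nM […]) forskolin-analogue stimulation, 30 min at room temperature, with Ro20-1724 present at 0.1 mM final.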

Measured: Potency

CC(CC=O)CC(C)(C)C (stereo not given)
inactive: [1] | [2] | [3] | [4] | [5] | [6] | [7] | [8] | [9] | [10] | [11] | [12] | [13] | [14] | [15] | [16] | [17] | [18] | [19] | [20]

CCCCCCCCN(C)C
inactive: [1] | [2] | [3] | [4] | [5] | [6] | [7] | [8] | [9] | [10] | [11] | [12] | [13] | [14] | [15] | [16] | [17] | [18] | [19] | [20]

NC(=S)N/N=C/c1cccnc1
inactive: [1] | [2] | [3] | [4] | [5] | [6] | [7] | [8] | [9] | [10] | [11] | [12] | [13] | [14] | [15] | [16] | [17] | [18] | [19] | [20]

OCc1c2ccccc2cc2ccccc12
inactive: [1] | [2] | [3] | [4] | [5] | [6] | [7] | [8] | [9] | [10] | [11] | [12] | [13] | [14] | [15] | [16] | [17] | [18] | [19] | [20]

COc1cccc(OC)c1
inactive: [1] | [2] | [3] | [4] | [5] | [6] | [7] | [8] | [9] | [10] | [11] | [12] | [13] | [14] | [15] | [16] | [17] | [18] | [19] | [20]

O=C1Cc2cc(Cl)ccc2N1
inactive: [1] | [2] | [3] | [4] | [5] | [6] | [7] | [8] | [9] | [10] | [11] | [12] | [13] | [14] | [15] | [16] | [17] | [18] | [19] | [20]

CC(C)(CCl)c1ccccc1
inactive: [1] | [2] | [3] | [4] | [5] | [6] | [7] | [8] | [9] | [10] | [11] | [12] | [13] | [14] | [15] | [16] | [17] | [18] | [19] | [20]

CCN(CC)CC(=O)OCC(=O)[C@@]1(O)CC[C@H]2[C@@H]3CCC4=CC(=O)CC[C@]4(C)[C@H]3[C@@H](O)C[C@@]21C
inactive: [1] | [2] | [3] | [4] | [5] | [6] | [7] | [8] | [9] | [10] | [11] | [12] | [13] | [14] | [15] | [16] | [17] | [18] | [19] | [20]

CCCCC(CC)C(=O)OCCOCCOCCOC(=O)C(CC)CCCC (stereo not given)
inactive: [1] | [3] | [4] | [5] | [6] | [7] | [8] | [9] | [10] | [11] | [12] | [13] | [14] | [15] | [16] | [17] | [18] | [19] | [20]
active: [2] 68.6 µM

C/C=C/c1ccc(OC)c(OC)c1
inactive: [1] | [2] | [3] | [4] | [5] | [6] | [7] | [8] | [9] | [10] | [11] | [12] | [13] | [14] | [15] | [16] | [17] | [18] | [19] | [20]

CC(C)(CC(=O)O)C(=O)O
inactive: [1] | [2] | [3] | [4] | [5] | [6] | [7] | [8] | [9] | [10] | [11] | [12] | [13] | [14] | [15] | [16] | [17] | [18] | [19] | [20]

O=C(/N=N/C(=O)OCc1ccccc1)OCc1ccccc1
inactive: [1] | [2] | [3] | [4] | [5] | [6] | [7] | [8] | [9] | [10] | [11] | [12] | [13] | [14] | [15] | [16] | [17] | [18] | [19] | [20]

C=CCn1cc[n+](C)c1
inactive: [1] | [2] | [3] | [4] | [5] | [6] | [7] | [8] | [9] | [10] | [11] | [12] | [13] | [14] | [15] | [16] | [17] | [18] | [19] | [20]

CC(=O)N[C@H]1[C@H]([C@H](O)[C@H](O)CO)OC(C(=O)O)=C[C@@H]1N=C(N)N
inactive: [1] | [2] | [3] | [4] | [5] | [6] | [7] | [8] | [9] | [10] | [11] | [12] | [13] | [14] | [15] | [16] | [17] | [18] | [19] | [20]
